# Assay results: PubChem BioAssay (EPA / NIEHS)
# Where “and” joins values, the source holds several entries; their conditions need not be identical. Identical values can stand only once. Some structures have more than one record in an assay (separate samples or runs), and their calls can disagree. Calls of active or inactive are those of the source. How the source made its calls: active means hit-call score of the fitted dose curve at least 0.9, where 1 is the maximum; inactive means score below 0.9.
# Legend:
# [1] = ATG_M_32_CIS: Attagene CIS-FACTORIAL HepG2 Assay for M32 Transcription Factor (Internal Marker) (AID 2282949); conditions: HepG2 Attagene cis-factorial M32 reporter, mRNA; actives raise or lower the signal;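 further: background control marker of the multiplexed CIS panel rather than a real target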
# Method in brief: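 Internal background marker read-out: RT-PCR/capillary electrophoresis fluorescence of reporter transcripts from transiently transfected HepG2 cells after 24 h chemical exposure. Activity fitted bidirectionally relative to DMSO negative control.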
# [2] = ATG_M_06_CIS: Attagene CIS-FACTORIAL HepG2 Assay for M06 Transcription Factor (Internal Marker) (AID 2282950); conditions: HepG2 Attagene CIS-FACTORIAL M06 internal marker reporter; actives raise or lower the signal
# Method in brief: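 Cells (HepG2, transiently carrying cis-driven reporter units) receive chemical for 24 h before RNA isolation. Reporter cDNA is PCR-amplified, FAM-labelled by primer extension, HpaI-digested and sized on a capillary analyser.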
# [3] = molecular target: Hypoxia-inducible factor 1-alpha (Homo sapiens) (UniProt Q16665); test: ATG_HIF1a_CIS: Attagene CIS-FACTORIAL HepG2 Assay for human Hypoxia Inducible Factor 1 (HIF1A) (AID 2282951); conditions: HepG2 Attagene cis-factorial HIF1a reporter transcription; actives raise or lower the signal
# Method in brief: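 Measures endogenous transcription-factor activity through cis-regulated reporter mRNA in HepG2. Cells dosed 24 h; transcripts quantified by RT-PCR with 6-FAM-labelled products separated by capillary electrophoresis; DMSO serves as negative control.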
# [4] = molecular target: Heat shock factor protein 1 (Homo sapiens) (UniProt Q00613); test: ATG_HSE_CIS: Attagene CIS-FACTORIAL HepG2 Assay for human Heat Shock Transcription Factor 1 (HSE) (AID 2282953); conditions: HepG2 HSE cis-reporter, Attagene RNA transcription; actives raise or lower the signal
# Method in brief: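 Liver-derived HepG2 cells carry transiently introduced multiple reporter units governed by cis promoters. Reporter RNA measured 24 h post-dose through reverse transcription, PCR amplification, fluorescent labelling and capillary electrophoresis, normalised to DMSO.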
# [5] = ATG_MRE_CIS: Attagene CIS-FACTORIAL HepG2 Assay for human Metal Responsive Element (MRE) (AID 2282954); conditions: HepG2 MRE cis-reporter transcription, Attagene multiplex; actives raise or lower the signal
# Method in brief: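 HepG2 cells transiently transfected with multiple cis-element reporter units measure endogenous MTF1-driven transcription. After 24 h compound exposure, reporter mRNA is quantified by RT-PCR with 6-FAM labelling, HpaI digestion and capillary electrophoresis; bidirectional fits versus DMSO.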
# [6] = molecular target: Paired box protein Pax-6 (Homo sapiens) (UniProt P26367); test: ATG_Pax6_CIS: Attagene CIS-FACTORIAL HepG2 Assay for human Paired Box 6 (PAX6) (AID 2282956); conditions: HepG2 CIS-FACTORIAL PAX6 reporter transcription, RNA readout; actives raise or lower the signal
# Method in brief: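 HepG2 cells transiently transfected with cis-promoter-driven multiplexed reporter units sensing endogenous transcription factor activity; 24 h chemical exposure. Reporter mRNA quantified by RT-PCR, 6-FAM labelling, HpaI digestion and capillary electrophoresis; bidirectional fit versus DMSO baseline.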
# [7] = ATG_PXRE_CIS: Attagene CIS-FACTORIAL HepG2 Assay for human Pregnane X Receptor Element (PXRE) (AID 2282957); conditions: HepG2 Attagene CIS-FACTORIAL PXRE reporter, mRNA; actives raise or lower the signal
# Method in brief: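 Cells: HepG2, transiently transfected reporter units under cis promoter control. Exposure: 24 h. Detection: reporter mRNA via RT-PCR/CE fluorescence; bidirectional fitting, DMSO-referenced.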
# [8] = ATG_RORE_CIS: Attagene CIS-FACTORIAL HepG2 Assay for human RAR-related Orphan Receptor Element (RORE) (AID 2282959); conditions: HepG2 Attagene cis-factorial RORE reporter, mRNA; actives raise or lower the signal
# Method in brief: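 Cells were HepG2 carrying transfected cis-regulated reporter constructs, dosed for 24 hours. Total RNA was reverse-transcribed and reporter cDNA amplified, fluorescently labeled and sized by capillary electrophoresis. Activity was fitted bidirectionally relative to DMSO.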
# [9] = molecular target: Transcription factor Sp1 (Homo sapiens) (UniProt P08047); test: ATG_Sp1_CIS: Attagene CIS-FACTORIAL HepG2 Assay for human Specificity Protein 1 (Sp1) (AID 2282961); conditions: HepG2 Sp1 cis-reporter transcription, actives raise or lower the signal
# Method in brief: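 Endogenous Sp1 activity was gauged in human liver HepG2 cells bearing transfected reporter units under a cis-regulating promoter. After 24 h dosing, reporter mRNA was quantified by RT-PCR with capillary electrophoresis, and activity fitted bidirectionally versus DMSO.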
# [10] = ATG_SREBP_CIS: Attagene CIS-FACTORIAL HepG2 Assay for human Sterol Regulatory Element Binding (SREBP) (AID 2282962); conditions: HepG2 Attagene cis-factorial SREBP reporter, mRNA; actives raise or lower the signal
# Method in brief: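 HepG2 cells transiently transfected with multiplexed cis-promoter reporter units sensing endogenous transcription factors; reporter mRNA measured 24 h after dosing by RT-PCR, 6-FAM labeling, HpaI digestion and capillary electrophoresis. Bidirectional fit versus DMSO.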
# [11] = molecular target: Signal transducer and activator of transcription 3 (Homo sapiens) (UniProt P40763); test: ATG_STAT3_CIS: Attagene CIS-FACTORIAL HepG2 Assay for human Signal Transducer and Activator of Transcription 3 (STAT3) (AID 2282963); conditions: HepG2, Attagene cis-factorial STAT3 reporter transcription; actives raise or lower the signal
# Method in brief: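 HepG2 cells transiently transfected with cis-element-driven multiple reporter transcription units; after 24 h chemical exposure, reporter mRNA measured by RT-PCR, 6-FAM primer-extension labelling, HpaI digestion and capillary electrophoresis. Bidirectional fitting versus DMSO baseline.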
# [12] = ATG_TA_CIS: Attagene CIS-FACTORIAL HepG2 Assay for human TA Basal Promoter (AID 2282964); conditions: HepG2 Attagene CIS-factorial TA basal promoter reporter; actives raise or lower the signal
# Method in brief: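 Background internal-marker endpoint from a 52-component HepG2 cis-reporter panel. Cells treated 24 h; reporter transcripts quantified via RT-PCR and CE fluorescence against DMSO baseline.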
# [13] = ATG_TCF_b_cat_CIS: Attagene CIS-FACTORIAL HepG2 Assay for human T-Cell-Factor with beta-catenin (TCF/b-cat) (AID 2282965); conditions: HepG2 TCF/beta-catenin cis-reporter transcription, actives raise or lower the signal
# Method in brief: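 Using capillary electrophoresis as the read-out, labelled reporter cDNA fragments from transiently transfected HepG2 were sized and quantified. Exposure lasted 24 hours; activity in either direction was referenced to DMSO.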
# [14] = ATG_TAL_CIS: Attagene CIS-FACTORIAL HepG2 Assay for human TAL Basal Promoter (AID 2282966); conditions: HepG2 Attagene cis-factorial TAL promoter reporter; actives raise or lower the signal;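 further: background control endpoint measuring basal TAL promoter reporter mRNA not a specific factor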
# Method in brief: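 RT-PCR plus capillary electrophoresis quantifies reporter mRNA induction in transiently transfected HepG2 cells after 24 h chemical treatment. DMSO serves as negative control and baseline for bidirectional fitting.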
# [15] = ATG_TGFb_CIS: Attagene CIS-FACTORIAL HepG2 Assay for human Transforming Growth Factor (TGF) (AID 2282967); conditions: HepG2 Attagene CIS TGFb reporter, mRNA transcription; actives raise or lower the signal
# Method in brief: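 Liver HepG2 line, cis-factorial reporter panel, 24 h dosing. Quantitation: RT-PCR products labeled with 6-FAM, cut with HpaI, resolved by capillary electrophoresis; DMSO-referenced bidirectional analysis.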
# [16] = molecular target: Hepatocyte nuclear factor 6 (Homo sapiens) (UniProt Q9UBC0); test: ATG_HNF6_CIS: Attagene CIS-FACTORIAL HepG2 Assay for human Hepatocyte Nuclear Factor 6 (HNF6) (AID 2282952); conditions: HepG2 Attagene cis-factorial HNF6 reporter transcription; actives raise or lower the signal
# Method in brief: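 Multiplexed mRNA reporter assay in transfected HepG2; 24 h dosing; RT-PCR plus capillary electrophoresis fluorescence; DMSO-referenced bidirectional curve fitting.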
# [17] = ATG_PBREM_CIS: Attagene CIS-FACTORIAL HepG2 Assay for human Phenobarbital-responsive Enhancer Module (PBREM) (AID 2282955); conditions: HepG2 PBREM cis-reporter, Attagene multiplexed transcription; actives raise or lower the signal
# Method in brief: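 Fluorescence of labelled reporter cDNA fragments, resolved by capillary electrophoresis, gives mRNA induction in transfected HepG2 cells treated for 24 h; DMSO serves as negative control and baseline.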
# [18] = ATG_PPRE_CIS: Attagene CIS-FACTORIAL HepG2 Assay for human Peroxisome Proliferator-activated Response Element (PPRE) (AID 2282958); conditions: HepG2 PPRE cis-element reporter, Attagene transcription factor profiling; actives raise or lower the signal
# Method in brief: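 Cells are first transfected transiently with the multiplexed reporter library, then dosed for 24 h. Total RNA is reverse-transcribed, amplified, fluorescently end-labeled and HpaI-cut before capillary electrophoresis; activity is fitted bidirectionally against DMSO controls.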
# [19] = ATG_Sox_CIS: Attagene CIS-FACTORIAL HepG2 Assay for human SRY-box transcription factor (SOX) (AID 2282960); conditions: HepG2 Attagene cis-factorial SOX reporter, mRNA; actives raise or lower the signal
# Method in brief: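 Transient MRTU transfection of HepG2; 24 h compound incubation; TriZol RNA, oligo(dT) RT, PCR, 6-FAM primer extension, HpaI cut, CE. Bidirectional fit, DMSO = baseline.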
# Hepatocyte nuclear factor 6 (Homo sapiens), sequence (Q9UBC0 whole entry, looked up): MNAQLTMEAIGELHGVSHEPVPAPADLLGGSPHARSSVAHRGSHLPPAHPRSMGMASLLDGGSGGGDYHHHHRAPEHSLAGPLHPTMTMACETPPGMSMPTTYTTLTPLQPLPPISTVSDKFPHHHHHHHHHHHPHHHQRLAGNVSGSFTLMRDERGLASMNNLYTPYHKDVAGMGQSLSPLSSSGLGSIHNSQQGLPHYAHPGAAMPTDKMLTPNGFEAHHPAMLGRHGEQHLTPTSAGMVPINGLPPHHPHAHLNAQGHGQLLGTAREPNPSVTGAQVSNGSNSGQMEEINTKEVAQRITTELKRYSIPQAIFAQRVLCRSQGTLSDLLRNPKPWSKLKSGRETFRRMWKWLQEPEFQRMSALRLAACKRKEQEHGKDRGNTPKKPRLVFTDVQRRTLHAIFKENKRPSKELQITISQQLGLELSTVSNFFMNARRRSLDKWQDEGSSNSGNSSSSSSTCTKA
# Paired box protein Pax-6 (Homo sapiens), sequence (P26367 whole entry, looked up): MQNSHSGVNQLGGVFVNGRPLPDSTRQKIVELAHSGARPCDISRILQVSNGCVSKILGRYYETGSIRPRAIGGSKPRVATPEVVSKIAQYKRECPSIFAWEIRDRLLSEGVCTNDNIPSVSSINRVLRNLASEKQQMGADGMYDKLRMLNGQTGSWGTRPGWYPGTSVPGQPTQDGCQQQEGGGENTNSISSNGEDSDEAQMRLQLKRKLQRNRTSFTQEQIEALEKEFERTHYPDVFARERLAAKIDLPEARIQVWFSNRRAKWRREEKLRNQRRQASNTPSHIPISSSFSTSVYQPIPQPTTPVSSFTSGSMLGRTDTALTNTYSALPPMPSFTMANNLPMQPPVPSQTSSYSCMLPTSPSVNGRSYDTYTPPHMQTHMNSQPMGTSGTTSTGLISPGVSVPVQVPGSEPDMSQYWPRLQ
# Signal transducer and activator of transcription 3 (Homo sapiens), sequence (P40763 whole entry, looked up): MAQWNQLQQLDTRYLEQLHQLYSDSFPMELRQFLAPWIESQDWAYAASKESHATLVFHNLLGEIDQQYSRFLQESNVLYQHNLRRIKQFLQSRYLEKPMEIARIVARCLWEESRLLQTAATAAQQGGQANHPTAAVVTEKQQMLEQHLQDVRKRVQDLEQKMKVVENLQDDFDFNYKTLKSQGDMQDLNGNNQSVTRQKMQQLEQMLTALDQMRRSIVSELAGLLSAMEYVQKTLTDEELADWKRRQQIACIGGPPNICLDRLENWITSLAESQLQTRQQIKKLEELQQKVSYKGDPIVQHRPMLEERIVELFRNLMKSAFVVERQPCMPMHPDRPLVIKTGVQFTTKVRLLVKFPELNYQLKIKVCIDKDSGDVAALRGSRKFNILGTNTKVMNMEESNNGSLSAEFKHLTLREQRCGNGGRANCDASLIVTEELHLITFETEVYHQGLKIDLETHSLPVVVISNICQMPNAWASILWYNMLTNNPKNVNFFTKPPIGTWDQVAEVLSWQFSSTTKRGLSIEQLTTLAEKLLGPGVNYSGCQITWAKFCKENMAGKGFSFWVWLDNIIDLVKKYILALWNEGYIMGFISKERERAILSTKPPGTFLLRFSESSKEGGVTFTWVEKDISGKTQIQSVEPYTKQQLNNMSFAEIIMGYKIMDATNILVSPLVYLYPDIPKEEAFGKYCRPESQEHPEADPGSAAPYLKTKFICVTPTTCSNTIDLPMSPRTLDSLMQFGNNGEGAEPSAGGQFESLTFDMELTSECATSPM
# Transcription factor Sp1 (Homo sapiens), sequence (P08047 whole entry, looked up): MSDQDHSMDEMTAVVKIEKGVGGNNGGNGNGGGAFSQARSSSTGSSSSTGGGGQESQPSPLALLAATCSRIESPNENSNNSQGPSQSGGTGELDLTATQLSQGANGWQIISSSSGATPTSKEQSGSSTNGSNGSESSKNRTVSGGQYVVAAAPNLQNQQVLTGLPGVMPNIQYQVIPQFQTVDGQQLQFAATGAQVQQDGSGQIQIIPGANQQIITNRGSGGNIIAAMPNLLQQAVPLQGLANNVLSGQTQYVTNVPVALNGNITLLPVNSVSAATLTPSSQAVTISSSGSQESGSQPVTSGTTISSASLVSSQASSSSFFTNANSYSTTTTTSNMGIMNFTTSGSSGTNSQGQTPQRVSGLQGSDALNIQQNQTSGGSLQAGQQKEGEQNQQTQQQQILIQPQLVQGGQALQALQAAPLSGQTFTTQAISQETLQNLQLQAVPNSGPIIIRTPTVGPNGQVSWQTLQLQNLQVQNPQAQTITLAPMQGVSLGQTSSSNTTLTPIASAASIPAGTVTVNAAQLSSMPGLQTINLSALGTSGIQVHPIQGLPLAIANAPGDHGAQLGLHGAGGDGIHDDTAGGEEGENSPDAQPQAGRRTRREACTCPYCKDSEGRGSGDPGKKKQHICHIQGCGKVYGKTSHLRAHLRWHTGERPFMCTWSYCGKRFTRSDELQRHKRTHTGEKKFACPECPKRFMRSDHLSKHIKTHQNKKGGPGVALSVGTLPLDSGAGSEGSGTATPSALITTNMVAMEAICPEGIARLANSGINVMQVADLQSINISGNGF
# Hypoxia-inducible factor 1-alpha (Homo sapiens), sequence (Q16665 whole entry, looked up): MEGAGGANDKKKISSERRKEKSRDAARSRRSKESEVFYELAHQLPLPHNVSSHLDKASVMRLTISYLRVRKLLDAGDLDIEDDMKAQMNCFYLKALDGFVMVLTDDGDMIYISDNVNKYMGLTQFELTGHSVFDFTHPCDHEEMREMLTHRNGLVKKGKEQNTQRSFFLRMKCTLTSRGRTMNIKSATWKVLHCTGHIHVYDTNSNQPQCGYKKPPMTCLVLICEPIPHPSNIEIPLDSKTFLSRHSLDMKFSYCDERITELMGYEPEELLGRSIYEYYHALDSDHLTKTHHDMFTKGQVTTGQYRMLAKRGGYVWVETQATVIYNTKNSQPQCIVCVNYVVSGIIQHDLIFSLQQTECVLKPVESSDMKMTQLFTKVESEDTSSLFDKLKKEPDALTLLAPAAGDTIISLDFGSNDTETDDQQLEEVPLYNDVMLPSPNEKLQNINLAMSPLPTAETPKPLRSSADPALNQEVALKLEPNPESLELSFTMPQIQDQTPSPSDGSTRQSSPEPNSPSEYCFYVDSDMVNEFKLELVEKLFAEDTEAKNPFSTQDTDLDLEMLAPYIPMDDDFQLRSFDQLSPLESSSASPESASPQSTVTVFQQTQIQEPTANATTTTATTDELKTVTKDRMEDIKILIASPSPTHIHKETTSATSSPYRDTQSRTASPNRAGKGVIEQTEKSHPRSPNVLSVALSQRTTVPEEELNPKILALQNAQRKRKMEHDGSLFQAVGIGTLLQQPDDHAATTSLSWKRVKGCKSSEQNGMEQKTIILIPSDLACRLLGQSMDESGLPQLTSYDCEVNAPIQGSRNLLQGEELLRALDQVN
# Heat shock factor protein 1 (Homo sapiens), sequence (Q00613 whole entry, looked up): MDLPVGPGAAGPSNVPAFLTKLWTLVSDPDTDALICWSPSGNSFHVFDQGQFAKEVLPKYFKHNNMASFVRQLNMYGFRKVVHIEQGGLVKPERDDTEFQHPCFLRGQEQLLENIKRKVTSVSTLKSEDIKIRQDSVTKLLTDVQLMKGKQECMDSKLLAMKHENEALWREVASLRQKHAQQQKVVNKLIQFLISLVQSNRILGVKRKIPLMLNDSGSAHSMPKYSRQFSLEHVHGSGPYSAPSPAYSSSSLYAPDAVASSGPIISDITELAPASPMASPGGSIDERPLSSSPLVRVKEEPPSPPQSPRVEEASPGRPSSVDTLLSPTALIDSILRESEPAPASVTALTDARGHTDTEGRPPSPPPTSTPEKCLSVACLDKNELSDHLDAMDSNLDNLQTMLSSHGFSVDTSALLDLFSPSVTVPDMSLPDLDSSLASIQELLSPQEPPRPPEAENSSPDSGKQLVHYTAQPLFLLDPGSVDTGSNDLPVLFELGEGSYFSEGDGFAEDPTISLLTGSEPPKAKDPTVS
compound,measurement,setting,value
CCCCCCCCCCCC(=O)O,outcome,[1],inactive
same,outcome,[2],inactive
same,outcome,[3],inactive
same,outcome,[4],inactive
same,AC50,[5],181 µM (active)
same,outcome,[5],inactive
same,outcome,[6],inactive
same,outcome,[7],inactive
same,outcome,[8],inactive
same,AC50,[9],36.7 µM (active)
same,outcome,[9],inactive
same,AC50,[10],52.7 µM (active) and 60 µM (active)
same,outcome,[11],inactive
same,outcome,[12],inactive
same,outcome,[13],inactive
same,outcome,[14],inactive
same,outcome,[15],inactive
CCCCN(C)C,outcome,[1],inactive
same,outcome,[2],inactive
same,outcome,[3],inactive
same,outcome,[16],inactive
same,outcome,[4],inactive
same,outcome,[5],inactive
same,outcome,[17],inactive
same,outcome,[6],inactive
same,AC50,[7],26.9 µM (active)
same,outcome,[18],inactive
same,outcome,[8],inactive
same,outcome,[9],inactive
same,outcome,[10],inactive
same,outcome,[11],inactive
same,outcome,[12],inactive
same,outcome,[13],inactive
same,outcome,[14],inactive
same,outcome,[15],inactive
c1ccc(CNc2ncnc3c2ncn3C2CCCCO2)cc1 (stereo unspecified),outcome,[2],inactive
same,outcome,[3],inactive
same,outcome,[16],inactive
same,outcome,[4],inactive
same,outcome,[5],inactive
same,AC50,[17],23.3 µM (active)
same,outcome,[6],inactive
same,AC50,[7],4.73 µM (active)
same,outcome,[18],inactive
same,outcome,[8],inactive
same,outcome,[9],inactive
same,outcome,[10],inactive
same,outcome,[11],inactive
same,outcome,[12],inactive
same,outcome,[13],inactive
same,outcome,[14],inactive
same,outcome,[15],inactive
FC(F)(F)N1C(F)(F)C(F)(F)OC(F)(F)C1(F)F,outcome,[1],inactive
same,outcome,[2],inactive
same,outcome,[3],inactive
same,outcome,[16],inactive
same,outcome,[4],inactive
same,outcome,[5],inactive
same,outcome,[17],inactive
same,outcome,[6],inactive
same,outcome,[7],inactive
same,outcome,[8],inactive
same,outcome,[19],inactive
same,outcome,[9],inactive
same,outcome,[10],inactive
same,outcome,[11],inactive
same,outcome,[12],inactive
same,outcome,[13],inactive
same,outcome,[14],inactive
same,outcome,[15],inactive
OCCN1CN(CCO)CN(CCO)C1,outcome,[1],inactive
same,outcome,[2],inactive
same,outcome,[3],inactive
same,outcome,[16],inactive
same,AC50,[4],178 µM (active)
same,AC50,[5],165 µM (active)
same,outcome,[17],inactive
same,AC50,[6],173 µM (active)
same,AC50,[7],30 µM (active)
same,outcome,[18],inactive
same,outcome,[8],inactive
same,AC50,[19],150 µM (active)
same,AC50,[9],144 µM (active)
same,outcome,[10],inactive
same,outcome,[11],inactive
same,outcome,[12],inactive
same,outcome,[13],inactive
same,outcome,[14],inactive
same,outcome,[15],inactive
C=COC(=O)C(C)(C)CCCCCC,outcome,[2],inactive
same,AC50,[3],130 µM (active)
same,outcome,[16],inactive
same,outcome,[4],inactive
same,outcome,[5],inactive
same,outcome,[17],inactive
same,outcome,[6],inactive
same,AC50,[7],27.9 µM (active)
same,outcome,[18],inactive
same,outcome,[8],inactive
same,outcome,[19],inactive
same,outcome,[9],inactive
same,outcome,[10],inactive
same,outcome,[11],inactive
same,outcome,[12],inactive
same,outcome,[13],inactive
same,outcome,[14],inactive
same,outcome,[15],inactive
O=C(Nc1ccc(Cl)c(Cl)c1)c1cc(Cl)cc(Cl)c1O,outcome,[1],inactive
same,outcome,[2],inactive
same,AC50,[3],0.378 µM (active)
same,outcome,[16],inactive
same,AC50,[4],52 µM (active)
same,AC50,[5],25.8 µM (active)
same,AC50,[17],1.35 µM (active)
same,AC50,[6],30.5 µM (active)
same,AC50,[7],1.49 µM (active)
same,AC50,[18],0.648 µM (active)
same,AC50,[8],0.903 µM (active)
same,outcome,[19],inactive
same,outcome,[9],inactive
same,outcome,[10],inactive
same,outcome,[11],inactive
same,outcome,[12],inactive
same,AC50,[13],33.4 µM (active)
same,outcome,[14],inactive
same,outcome,[15],inactive
